This is a sample that favours compounds with a hit; in the whole collection about 6.9% have one here.
L3MBTL1 inh: blocks human L3MBTL1 | Q9Y468 | AlphaScreen L3MBTL1–H3K9me1 peptide binding | Potency, µM (series often up to 57.1 µM), for inactives: at the top dose activity, negative = inhibition, most hits filed as inhibitors | 230,000 compounds, 0.66% hits; further: on the % scale 0 is the no-effect control and ±100 the full control effect; nearly all actives have a fitted effect of over 60% in size
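First, the protein-peptide complex forms for 30 min at room temperature (L3MBTL1 50 nM, biotinylated H3K9me1 peptide 75 nM). Next, compounds are pin-transferred and incubated 30 min. Finally, AlphaScreen beads are added and read after 30 min.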
JMJD2A Tudor inh: JMJD2A Tudor domain (human) inhibition; O75164; AlphaScreen JMJD2A-Tudor / H3K4me3 peptide binding; Potency, µM (highest dose often 114 µM), for the others: at the top dose activity change, negative = inhibition, hits mostly inhibitors; 390,000 compounds, 4.4% hits; further: on the % scale 0 is the no-effect control and ±100 the full control effect; nearly all actives have a fitted effect of over 50% in size
HP1b chromo inh: blocks HP1-beta chromodomain binding to methylated histone tails | P83916 | AlphaScreen HP1-beta / biotin-H3K9me3 peptide binding | Potency, µM (titrated, usually from 114 µM), for the others: top-dose activity change, negative = inhibition, most hits filed as inhibitors | 390,000 compounds, 0.56% hits | AID 540317; further: nearly all actives have a fitted effect of over 70% in size
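AlphaScreen: HP1-beta (50 nM) preformed 30 min with biotin-H3(1-18)K9me3 peptide (50 nM) in PBS pH 7.4, 0.01% Tween-20. Compound added for 30 min at RT, then streptavidin donor/nickel chelate acceptor beads (10 ug/mL) for 30 min.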
PLK1 PBD inh: PLK1 (human) polo-box domain binding inhibition; 360,000 compounds, 2.8% hits; P53350; Potency, µM, without a hit: max response, negative = inhibition, most hits filed as inhibitors; Plk1 PBD binding of FITC phosphopeptide, fluorescence polarization; AID 720504; further: series mostly up to about 57 µM; on the % scale 0 is the no-effect control and ±100 the full control effect; nearly all actives have a fitted effect of over 65% in size
BAZ2B block: BAZ2B (human) inhibition; Q9UIF8; AlphaScreen BAZ2B-H3K14Ac peptide displacement; Potency, µM (titrated, usually from 114 µM), without a hit: top-dose activity change, negative = inhibition, actives largely listed as inhibitors; 360,000 compounds, 4.4% hits; AID 504333; further: on the % scale 0 is the no-effect control and ±100 the full control effect; nearly all actives have a fitted effect of over 60% in size
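AlphaScreen displacement: compounds (up to 110uM) incubated 30 min at room temperature with a preformed 50 nM BAZ2B/50 nM biotinylated H3K14Ac peptide complex in PBS pH 7.4 with Tween-20. Donor and acceptor beads at 10 ug/mL final added, 20 min light-protected before reading.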
VDR inh: vitamin D3 receptor (human) inhibition; AID 504847; P11473; Potency, µM, for inactives: max response, negative = inhibition, usual class: inhibitors; VDR-SRC2-3 peptide fluorescence polarization, 2 h; 400,000 compounds, 0.93% hits; further: on the % scale 0 is the no-effect control and ±100 the full control effect
Target sequence (P11473 whole entry, looked up): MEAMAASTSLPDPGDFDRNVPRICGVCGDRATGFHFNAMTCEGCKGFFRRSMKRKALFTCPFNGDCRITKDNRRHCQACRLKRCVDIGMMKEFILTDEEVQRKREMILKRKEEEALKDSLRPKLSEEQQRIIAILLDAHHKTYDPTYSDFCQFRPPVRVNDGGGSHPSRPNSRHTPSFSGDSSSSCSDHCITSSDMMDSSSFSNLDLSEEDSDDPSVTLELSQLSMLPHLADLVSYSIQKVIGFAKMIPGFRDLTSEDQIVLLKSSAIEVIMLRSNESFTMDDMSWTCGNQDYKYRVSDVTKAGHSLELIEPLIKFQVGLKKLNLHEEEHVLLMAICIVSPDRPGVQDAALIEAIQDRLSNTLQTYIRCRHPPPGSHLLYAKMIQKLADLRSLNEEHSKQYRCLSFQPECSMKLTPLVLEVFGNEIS
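VDR–SRC2-3 interaction, FP format. Cmpds 23 nl via pintool, brief spin, 2 h ambient incubation.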
* marks the source's active call; other numbers are inactive results; ? = inconclusive; . = no result given. The call rests on the fitted dose curve; in most records, active means well fitted curve in the direction sought with a large enough effect; inconclusive means small, poorly fitted or top-dose-only effect, or another doubt; inactive means no such curve, though single readings can be large; an effect the other way counts as inactive or inconclusive. Potency means the concentration at half of the fitted maximal effect.

SMILES	L3MBTL1 inh	JMJD2A Tudor inh	HP1b chromo inh	PLK1 PBD inh	BAZ2B block	VDR inh
CC1=CC(c2ccccc2)n2nc(NC(=O)CCCC(=O)O)nc2N1 (stereo not drawn)	.	?	6.6%	-2.5%	50.1µM*	-3.9%
CC(=O)c1cc(C(=O)Nc2ccccc2C(=O)O)oc1C	?	56.2µM*	13.6%	-14.1%	-24.8%	12.7%
COc1cccc(C(=O)OCCN2CCOCC2)c1	6.1%	-8.8%	68.9%	-1.0%	-15.5%	-10.4%
CC(=O)/C=C1\C(=O)N(C)c2ccccc21	.	.	.	.	.	25.1µM*
Cc1ccc(CNc2ncnc3ccc(-c4ccc5c(c4)OCO5)cc23)s1	.	-25.9%	.	.	.	.
O=C(Nc1ccc(-c2nc3cc(NC(=O)c4ccc(F)cc4)ccc3o2)cc1)c1ccc(F)cc1	.	-25.0%	-11.0%	.	7.7%	9.8%
CC(C)(C)S(=O)(=O)/C(C#N)=C/c1cccn1S(=O)(=O)c1ccccc1	.	.	.	1.1%	.	.
COc1ccc(N2CCN(C(=O)c3cc(=O)c4cc(C)c(C)cc4o3)CC2)cc1	.	56.2µM*	6.0%	?	-9.0%	4.8%
Cc1ccc(C)c(NC(=S)/C(=C(\[O-])c2ccc(Cl)s2)[n+]2ccccc2)c1	?	?	-20.0%	-8.9%	35.5µM*	-19.5%
Cc1cccc2c(N=O)c(O)[nH]c12	.	?	-19.9%	3.77µM*	-26.9%	?
CCc1nnc(NC(=O)CSc2sc3c(O)cc(=O)[nH]c3c2C#N)s1	.	20µM*	39.8µM*	29.9µM*	20µM*	-2.2%
CCc1[nH]nc2c1C(c1ccc(C)o1)C(C#N)=C(N)O2 (stereo not drawn)	-3.5%	-21.3%	1.7%	-19.3%	-18.7%	2.4%
C=CCn1c(C)cc(-c2csc(NCC)n2)c1C	.	50.1µM*	?	?	39.8µM*	107.6%
CC(=C/c1ccccc1)/C=N/n1c(C)n[nH]c1=S	9.6%	31.6µM*	2.4%	-3.9%	-7.5%	-13.7%
CCCN(CCC)S(=O)(=O)c1ccc(NC(=O)Cc2cccs2)cc1	.	?	12.1%	-9.9%	?	-7.9%
Cc1nc(-c2ccc([S+](=O)([O-])N3CCN([S+](=O)([O-])c4c(F)cccc4F)CC3)s2)cs1	.	-10.3%	.	.	.	.
Cc1ccc(C)c(NC(=O)CSc2nc(-c3ccccc3)cc(=O)[nH]2)c1	.	-6.1%	-12.3%	.	-7.4%	4.1%
NC(=S)N/N=C/c1ccc(-c2ccc([N+](=O)[O-])cc2)o1	-7.9%	-13.0%	31.7%	23.8µM*	-29.3%	?
COc1cccc(C(=O)NCC(c2ccc(N(C)C)cc2)N2CCCC2)c1OC (stereo not drawn)	.	-14.9%	17.3%	.	-38.6%	0.2%
O=C(Nc1ccc2oc(-c3cccnc3)nc2c1)c1ccc2c(c1)OCCO2	-2.2%	89.1µM*	-3.4%	4.5%	79.4µM*	-7.4%
Cc1ccc(NC(=O)N2CCN(c3nnc(C)c4c(C)n(-c5ccc(Cl)cc5)nc34)CC2)c(C)c1	.	-10.7%	6.3%	.	-4.0%	0.1%
NC(Cc1cccc2nsnc12)C(=O)O (stereo not drawn)	2.5%	7.08µM*	4.7%	-5.5%	-5.1%	3.5%
CCOc1ccc(C/C(O)=C2\C(=O)CC(C)(C)CC2=NCC(=O)O)cc1OCC	.	-10.0%	-0.1%	-8.2%	.	4.5%
O=C(Nc1ccc(F)c(Cl)c1)[C@@H]1O[C@H](CO)[C@H](O)[C@H](O)[C@H]1O	.	.	.	-7.5%	.	.
CCCCC(=O)NC(=S)Nc1ccc(Cl)c(C(=O)O)c1	2.0%	-6.4%	8.1%	-12.4%	?	-6.9%
CC1=NN(C(N)=S)C(=O)C1N=Nc1ccccc1 (stereo not drawn)	16.3%	-18.8%	25.6%	2.7%	2.2%	-17.5%
